# Source: PubChem BioAssay
# A350 autofl: compound fluoresces in the Alexa 350 spectral region; Compound autofluorescence, 340/450 nm, Alexa 350 dye-equivalents; stronger effect = higher value; max dye-equivalent concentration, M; actives 11% (n = 59,000); in the data active = max dye-equivalent concentration above about 10 nM; inconclusive = mostly about 1.1 nM to 9.6 nM
# CRE-bla Fsk: modulators of forskolin-stimulated CRE signaling in CHO cells; AID 662; actives 2.5% (n = 71,000); CHO CRE-bla reporter (cAMP response element driving beta-lactamase), forskolin EC10, beta-lactamase ratio; Potency, µM (titrated, usually from 38.2 µM), without a hit: at the highest dose activity change, negative = inhibition, actives largely listed as activators; active = well fitted activation curve with a large enough effect in the signal ratio, with a control signal flat, not every such curve was filed as active; inconclusive = small, poorly fitted or top-dose-only effect, or effect the other way, or a change in a side signal; the % refers to the signal ratio; note: potency is the fitted concentration of half-maximal effect; % of control where 0% means no effect
#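 Modulation of forskolin signalling: compounds in titration series added with EC10 NKH 477 to CHO cells carrying a CRE-driven beta-lactamase reporter, 3 h, 37C. CCF4 FRET ratio (460/530 nm, ex 405 nm) gives %activity and AC50.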
# HSD17B inh: HSD17B dehydrogenase inhibition. AID 893. actives 7.6% (n = 75,000). Potency, µM (series often up to 57.1 µM), without a hit: top-dose activity change, negative = inhibition, actives largely listed as inhibitors. Q99714. recombinant HSD17B10, NADH fluorescence kinetic;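 note: the protocol describes HADH2 (HSD17B10) and not the HSD17B4 of the title; potency is the fitted concentration of half-maximal effect; % is set by controls: 0 for no effect and ±100 for the full control effect; nearly all actives have a fitted effect of over 70% in size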
#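 20 nM HADH2, pH 9.0 Tris/Tween; cpd preinc 15 min RT; start w/ 1 mM NAD+ + 90 uM b-hydroxybutyryl-CoA; kinetic fluor ex360/em450 q30s x 4 min; delta last-first.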
# AID923: qHTS Assay for Allosteric/Competitive Inhibitors of Caspase-1: Spectroscopic Profiling in AFC Spectral Region; compound fluorescence, AFC spectral region (405/520 nm); Potency, µM (series often up to 57.5 µM), inactives show at the top dose fluorescence increase, actives largely listed as activators; actives 1.1% (n = 75,000); note: potency is the fitted concentration of half-maximal effect; 0% is about no effect
#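 Titrations up to 57 uM read every 20 sec for 3 min (405/520 nm) with 50 nM caspase 1 and 5 uM Ac-WEHD-AFC, pH 7.5 HEPES buffer. Fluorescence-vs-time intercept gave baseline, scaled against on-plate AFC standard.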
# 4MU fluor: compound fluoresces in the 4-MU spectral region; actives 11% (n = 59,000); max dye-equivalent concentration, M; AID 589; compound autofluorescence, 340/450 nm, 4-MU equivalents; stronger effect = higher value; in the data active = max dye-equivalent concentration above about 10 nM; inconclusive = mostly about 1.1 nM to 9.6 nM
#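 Compounds in 100 mM Tris, pH 8.0, incubated 15 min at room temperature, then fluorescence read at 340 nm excitation/450 nm emission. Signal converted to 4-MU dye-equivalent concentration using an on-plate six-point 4-MU standard curve.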
# HADH2 inhib: inhibitors of human HADH2 dehydrogenase; recombinant HADH2, NADH fluorescence, beta-hydroxybutyryl-CoA; Potency, µM (titrated, usually from 57.1 µM), without a hit: at the highest dose activity change, negative = inhibition, most hits filed as inhibitors; actives 3.4% (n = 73,000); note: potency is the fitted concentration of half-maximal effect; % is set by controls: 0 for no effect and ±100 for the full control effect; nearly all actives have a fitted effect of over 60% in size
# Target sequence (Q99714 whole entry, looked up, one chain of several): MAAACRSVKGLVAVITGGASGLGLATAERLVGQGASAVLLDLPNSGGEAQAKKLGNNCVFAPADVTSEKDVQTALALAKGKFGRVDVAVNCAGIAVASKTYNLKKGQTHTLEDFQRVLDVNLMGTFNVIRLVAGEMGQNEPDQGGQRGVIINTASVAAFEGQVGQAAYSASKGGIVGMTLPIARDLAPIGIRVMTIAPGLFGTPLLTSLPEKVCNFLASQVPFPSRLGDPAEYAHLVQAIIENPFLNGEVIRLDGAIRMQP
#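 E. coli-expressed His-tagged HADH2 tested at 20 nM in alkaline Tris buffer (pH 9.0); oxidation of 90 uM beta-hydroxybutyryl-CoA with 1 mM NAD+ tracked fluorimetrically for 4 min.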
# The depositor's hits bear a star; i = inactive; ? = inconclusive; / = not tested or not shown; [ ] = another dose, or the depositor's remark. A selection: hits, their analogues and other compounds. The true share with any hit is near 14%. Unless noted, calls come from the whole dose curve; as a rule, active = well fitted curve in the direction sought with a large enough effect; inconclusive = small, poorly fitted or top-dose-only effect, or another doubt; inactive = no such curve, though single readings can be large; an effect the other way counts as inactive or inconclusive.
SMILES,A350 autofl,CRE-bla Fsk,HSD17B inh,AID923,4MU fluor,HADH2 inhib
COCCCNc1oc(-c2ccccc2OC)nc1C#N,1.1e-07M*,?,32µM*,0%,8.8e-08M*,25µM*
Cc1c(-c2ccccc2)sc(N)c1C(=O)N1CCOCC1,1e-08M*,2%,32µM*,14%,?,2µM*
Nc1ccccc1-c1nc2ccccc2[nH]1,3.7e-07M*,-2%,25µM*,11%,3.8e-07M*,25µM*
O=C(O)CCc1ccc(-c2ccc(Br)cc2)n1Cc1ccco1,1.9e-08M*,-25%,32µM*,3%,1.8e-08M*,?
Cc1cc(C)n(-c2nncc(-c3ccccc3)n2)n1,/,27%,0%,1%,/,-10%
CCOC(=O)C1=C(N)OC2=C(C(=O)CC(C)(C)C2)C1c1ccco1 (configuration not stated),?,-1%,-5%,2%,i,-6%
Cn1c(=O)[nH]c(=O)c2c1nc(CN1CCN(Cc3ccccc3)CC1)n2CC(N)=O,/,-4%,6%,-3%,/,4%
CCOc1ccc(C2=CS/C(=C(\C#N)c3nnc4n3CCCCC4)N2CC)cc1,i,?,-14%,0%,i,-7%
CC/C=C\CC[C@H](OC(=O)c1ccc(Br)cc1)C1=CCCCC1=O,/,/,-4%[11.4 µM],2%[11.5 µM],/,-11%[11.4 µM]
CC(=O)NCCNc1nc(-c2ccccc2Cl)nc2ccccc12,i,?,-7%,-1%,i,3%
C=CCSc1ncccc1C(=O)O,?,-17%,3%,0%,?,1%
CCOC(=O)OCC1OC(C#Cc2ccc(C)cc2C)C=CC1OC(=O)OCC (configuration not stated),/,/,-7%[11.4 µM],0%[11.5 µM],/,-16%[11.4 µM]
Cc1nn(-c2ccc(F)cc2)c2c1cc(C#N)c1nc3ccccc3n12,6e-07M*,3%,0.63µM*,7%,4.3e-07M*,5%
CC(=O)Nc1nc(-c2cccs2)cs1,?,-5%,-7%,-1%,?,?
Cc1cc2cc(CN(Cc3ccc4c(c3)OCO4)C(=O)c3ccco3)c(=O)[nH]c2cc1C,?,?,?,2%,?,-14%
COc1ccc(C(=O)N2CCC3(CC2)CN(c2cccc(-c4ccccc4)c2)C3)cc1,i,-11%,?,0%,i,-11%
CCn1nnc(-c2ccccc2NC(=O)c2cc(OC)c(OC)c(OC)c2)n1,i,2.5µM*,7%,-1%,i,23%
CCCCc1nc(N2CCOCC2)c(C#N)c2c1COC(C)(C)C2,9.3e-08M*,/,/,/,7.8e-08M*,/
CN(C)c1ccc(-c2cc(Nc3ccc(F)cc3)ncn2)cc1,6.2e-08M*,?,16µM*,7%,5.9e-08M*,?
Cn1nc(C(=O)Nc2c(-c3ccccc3)nc3sccn23)c2ccccc2c1=O,i,?,0%,-1%,i,12%
OC1CN=C2CCCc3c2n(c2ccc(Cl)cc32)C1 (configuration not stated),8.1e-08M*,?,32µM*,15%,6.1e-08M*,?
Nc1cc(S(N)(=O)=O)ccc1SSc1ccc(S(N)(=O)=O)cc1N,i,24%[7.6 µM],?,-2%[11.5 µM],i,?
c1ccc(CNc2cc(-c3ccoc3)ncn2)cc1,i,?,?,4%,i,-2%
